A number with no mark means an inactive call. Records with an inconclusive call do not appear. Where a call stands in place of a potency, no number is given. Activity calls are given as the source filed them. Unless noted, calls follow the shape of the dose curve; as a rule, active = well fitted curve in the direction sought with a large enough effect; inconclusive = small, poorly fitted or top-dose-only effect, or another doubt; inactive = no such curve, though single readings can be large; an effect the other way counts as inactive or inconclusive.
Columns and labels:
[1] = Viability counterscreen for antagonist of constitutive androstane receptor (CAR) against the NCATS DSHEA and TCM libraries (AID 1794837);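 also: compound exposure lasted 24 h before viability reading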
In short: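 Cell viability, CellTiter-Fluor, Ex/Em 405/540 nm, 1 h at 37C. HepG2-CYP2B6-hCAR, 2,500 cells/well; cpds + CITCO 48 uM final (antagonist mode), 24 h, 37C/5% CO2.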

[2] = molecular target: Nuclear receptor subfamily 1 group I member 3 (Homo sapiens) (UniProt Q14994); assay: Primary qHTS for agonist of constitutive androstane receptor (CAR) against the NCATS DSHEA and TCM libraries (AID 1794839);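 also: HepG2 cells expressing human CAR with a CYP2B6 reporter plus PK11195 antagonist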
In short: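 Luminescence from ONE-Glo luciferase was the agonist read-out in HepG2-CYP2B6-hCAR cells exposed 24 h to test substances. Wells also held the CAR antagonist PK11195 at 0.75 µM final. Viability was by CellTiter-Fluor fluorescence.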

[3] = HepG2 viability counterscreen (readout 2: ATP content) against the NCATS DSHEA and TCM libraries (AID 1794840)
In short: (§1)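 1,000 HepG2 cells/well, 4 h attach; compounds ~24 h, 37C/5% CO2. Readout 1: GF-AFC 25 uM final, 30 min, fluorescence 380/510 nm. Readout 2: CellTiter-Glo, 30 min RT, luminescence.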

[4] = HepG2 viability counterscreen (readout 1: protease activity) against the NCATS DSHEA and TCM libraries (AID 1794841);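 also: cells exposed to compounds for about 24 h before the protease read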
In short: as §1

[5] = molecular target: Cytochrome P450 3A4 (Homo sapiens) (UniProt P08684); assay: qHTS for inhibitors of CYP3A4 against the NCATS DSHEA and TCM libraries (AID 1919971); also: potency is read from the fitted curve at half-maximal effect;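 as to activity change, negative = inhibition: inhibition lowers luminescence from luciferin made by CYP3A4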
In short: (§2)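 Luminescent P450-Glo format: compounds preincubated 15 min with enzyme and luciferin substrate, reaction run 30-45 min after NADPH regeneration solution. Intraplate controls: ketoconazole for CYP3A4 and CYP2C19, sulfaphenazole for CYP2C9.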

[6] = molecular target: Cytochrome P450 2D6 (Homo sapiens) (UniProt P10635); assay: qHTS for inhibitors of CYP2D6 against the NCATS DSHEA and TCM libraries (AID 1919972)
In short: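 Luminescent P450-Glo read-out of CYP2D6 turnover of a luciferin substrate after NADPH-driven reaction of 30-45 min at room temperature. Compounds were first preincubated 15 min with enzyme at titrated concentrations; quinidine was the intraplate control.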

[7] = molecular target: Cytochrome P450 2C19 (Homo sapiens) (UniProt P33261); assay: qHTS for inhibitors of CYP2C19 against the NCATS DSHEA and TCM libraries (AID 1919974);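 also: luminescence from luciferin released by CYP2C19 oxidation of a pro-luciferin substrate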; also: potency is read from the fitted curve at half-maximal effect
In short: as §2

[8] = KB-3-1 P-gp reporter qHTS against the NCATS DSHEA and TCM libraries (AID 1919975)
In short: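 CellTiter-Glo luminescence viability readout; KB-3-1 parental cells, 500/well, attached ~4 h, then compound for ~72 h, 37C, 5% CO2. Bortezomib intraplate control.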

[9] = molecular target: Cytochrome P450 1A2 (Homo sapiens) (UniProt P05177); assay: qHTS for inhibitors of CYPIA2 against the NCATS DSHEA and TCM libraries (AID 1919976);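 also: light from luciferin formed by CYP1A2 from a pro-luciferin substrate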
In short: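 Human CYP1A2 with pro-luciferin substrate (typically 100 mM KPO4), 15 min preincubation with compound, then 1x NADPH regeneration for 30-45 min at room temperature in the dark. Luciferin quantified by luciferase luminescence; furafylline intraplate control.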

[10] = qHTS Counterscreen for compound interference against the NCATS DSHEA and TCM libraries (AID 1919978); details: firefly luciferase detection reagent interference, luminescence;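 also: compounds preincubated with 1 µM D-luciferin or buffer before detection reagent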
In short: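 Luminescence counterscreen for detection-kit interference: compounds at 19.5 nM–39.8 uM final, 15 min RT with 1 uM D-luciferin or buffer only; detection reagent added, 30 min RT, then read.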

[11] = Dual reporter qHTS for agonist of Pregnane X Receptor (hPXR) against the NCATS DSHEA and TCM libraries: Fluorescence readout (AID 1920058)
In short: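 hPXR-Luc HepG2 cells, 2000/well in charcoal-stripped serum, attached 5 h, dosed for ~24 h at 37 °C. Fluorescence read is CellTiter-Fluor viability (Ex/Em 405/540 nm); rifampicin positive, tetraoctyl ammonium bromide (92 µM) cytotoxicity controls.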

[12] = molecular target: Nuclear receptor subfamily 1 group I member 2 (Homo sapiens) (UniProt O75469); assay: Dual reporter qHTS for antagonist of Pregnane X Receptor (hPXR) against the NCATS DSHEA and TCM libraries: Luminescence Readout (AID 1920060);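 also: HepG2 cells carrying hPXR luciferase reporter stimulated with rifampicin at 2 µM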
In short: (§3)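 hPXR-Luc HepG2 cells exposed 24 h at 37 C to compounds with 2 uM rifampicin in antagonist mode; luciferase luminescence measured by ONE-Glo, with CellTiter-Fluor viability read beforehand.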

[13] = molecular target: Lysosomal acid glucosylceramidase (Homo sapiens) (UniProt P04062); assay: Glucocerebrosidase-p2 (AID 348; in the data active = potency below about 10 µM; also: potency is read from the fitted curve at half-maximal effect); details: purified GBA, blue fluorogenic substrate, 40 min
In short: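 Compounds titrated from 0.6 nM upwards against 0.2 nM enzyme in pH 5.9 citric acid/KH2PO4, taurocholate, tween-20; blue fluorogenic substrate 80 uM, 40 min room temperature, stopped and read Ex 365/Em 440 for AC50.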

[14] = AP1 Signaling Pathway (AID 357; active = well fitted curve in either direction with a large enough effect, not every such curve was filed as active;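 also: ME-180 reporter cells stimulated with EGF at its EC50 level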); details: ME-180 (cervical carcinoma) AP-1-bla reporter, EGF-induced, beta-lactamase ratio, 5 h; at 7.69 µM (top of the series) unless noted
In short: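 Cells are seeded overnight, exposed to compound titrations and an EC50 level of EGF for 5 hours at 37 °C, then loaded with CCF4 dye for 2.5 hours. Beta-lactamase activity under the AP-1 element is read as a blue/green ratio.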

[15] = NFAT Signaling Pathway (AID 444; active = well fitted curve in either direction with a large enough effect, not every such curve was filed as active;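 also: carbachol stimulus at about its EC50 of 1 µM final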); details: Jurkat NFAT-bla M1, carbachol, beta-lactamase ratio, 5 h; at 7.69 µM (top of the series) unless noted
In short: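 Jurkat cells carrying an NFAT-driven β-lactamase reporter and co-transfected muscarinic M1 receptor were treated with compound plus carbachol (1 uM final, an EC50 level) for 5 h at 37 °C. CCF4 loading followed for 1 h at RT; 460/530 nm ratio gave %activity.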

[16] = molecular target: Ubiquitin carboxyl-terminal hydrolase 1 (Homo sapiens) (UniProt O94782); assay: Inhibitors of USP1/UAF1: Pilot qHTS (AID 504865);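 also: rhodamine fluorescence freed from ubiquitin-rhodamine substrate followed over time; top concentration of the series differs between compounds; nearly all actives have a fitted effect of over 35% in size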
In short: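 1nM USP1/UAF1 + cpd, 15 min RT; start w/ Ub-Rho 150nM final; kinetic FL 480/540 nm, 6 reads q60 s. Buffer 50mM HEPES pH 7.8, 0.5mM EDTA, 1mM TCEP, 0.01% Tween-20, 0.1 mg/ml BSA.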

[17] = molecular target: Glucocorticoid receptor (Homo sapiens) (UniProt P04150); assay: GR-EFC Redistribution (AID 451; calls by dose curve; also: potency is read from the fitted curve at half-maximal effect); details: CHO-K1 GR-EFC translocation, beta-gal luminescence, 2 h
In short: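 CHO-K1 cells stably expressing nuclear-localized β-gal enzyme acceptor and GR fused C-terminally to the enzyme donor fragment; ligand-driven nuclear translocation restores β-gal by complementation. Compounds titrated up to 46 uM final, 2 h at 37 °C; luminescence read.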

[18] = molecular target: Mitogen-activated protein kinase 10 (Mus musculus) (UniProt Q61831); assay: JNK3 AlphaScreen Assay (AID 530; active = well fitted curve in either direction with a large enough effect, not every such curve was filed as active;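 also: kinase came from lysate of stimulated human HepG2 cells; signal reports phosphorylation of biotinylated GST-cJun 1-79 at Ser73 with 10 µM ATP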)
In short: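 Inhibitors reduce antibody binding to phosphorylated biotin-cJun, lowering AlphaScreen luminescence. Lysates from HepG2 cells pre-activated by IL-1beta plus TNF-alpha supplied JNK3; compounds were titrated.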

[19] = molecular target: Glucocorticoid receptor (Homo sapiens) (UniProt P04150); assay: GR-GFP Redistribution (AID 450;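 active = compounds whose dose series gives a full or clear partial fitted curve of increased nuclear translocation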; also: potency is read from the fitted curve at half-maximal effect); details: U2OS GR-GFP nuclear translocation, laser cytometry, 2 h
[20] = Dual reporter qHTS for antagonist of Pregnane X Receptor (hPXR) against the NCATS DSHEA and TCM libraries: Fluorescence Readout (AID 1920061)
In short: as §3

Nuclear receptor subfamily 1 group I member 3 (Homo sapiens), sequence (Q14994 whole entry, looked up): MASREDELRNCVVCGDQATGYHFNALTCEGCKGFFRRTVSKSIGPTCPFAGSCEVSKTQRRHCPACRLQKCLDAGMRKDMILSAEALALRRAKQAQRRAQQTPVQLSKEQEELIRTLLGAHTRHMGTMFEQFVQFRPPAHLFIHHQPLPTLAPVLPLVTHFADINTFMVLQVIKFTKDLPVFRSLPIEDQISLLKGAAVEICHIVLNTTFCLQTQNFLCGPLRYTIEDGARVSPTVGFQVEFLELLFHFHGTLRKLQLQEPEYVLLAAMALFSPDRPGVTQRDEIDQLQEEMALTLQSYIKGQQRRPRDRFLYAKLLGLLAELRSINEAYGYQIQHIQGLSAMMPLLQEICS
Cytochrome P450 3A4 (Homo sapiens), sequence (P08684 whole entry, looked up): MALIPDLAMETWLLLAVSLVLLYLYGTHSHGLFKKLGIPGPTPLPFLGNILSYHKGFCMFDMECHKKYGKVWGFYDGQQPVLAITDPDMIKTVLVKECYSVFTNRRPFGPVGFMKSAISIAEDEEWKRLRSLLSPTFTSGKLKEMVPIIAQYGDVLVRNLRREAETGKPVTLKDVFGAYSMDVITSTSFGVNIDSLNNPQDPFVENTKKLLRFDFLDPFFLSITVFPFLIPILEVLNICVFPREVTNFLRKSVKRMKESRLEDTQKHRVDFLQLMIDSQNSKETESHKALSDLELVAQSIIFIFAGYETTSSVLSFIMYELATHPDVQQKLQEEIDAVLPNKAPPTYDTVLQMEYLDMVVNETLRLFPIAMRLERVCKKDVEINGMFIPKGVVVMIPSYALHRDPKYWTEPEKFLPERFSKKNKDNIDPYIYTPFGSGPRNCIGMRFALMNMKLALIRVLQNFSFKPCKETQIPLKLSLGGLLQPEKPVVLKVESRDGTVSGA
Ubiquitin carboxyl-terminal hydrolase 1 (Homo sapiens), sequence (O94782 whole entry, looked up): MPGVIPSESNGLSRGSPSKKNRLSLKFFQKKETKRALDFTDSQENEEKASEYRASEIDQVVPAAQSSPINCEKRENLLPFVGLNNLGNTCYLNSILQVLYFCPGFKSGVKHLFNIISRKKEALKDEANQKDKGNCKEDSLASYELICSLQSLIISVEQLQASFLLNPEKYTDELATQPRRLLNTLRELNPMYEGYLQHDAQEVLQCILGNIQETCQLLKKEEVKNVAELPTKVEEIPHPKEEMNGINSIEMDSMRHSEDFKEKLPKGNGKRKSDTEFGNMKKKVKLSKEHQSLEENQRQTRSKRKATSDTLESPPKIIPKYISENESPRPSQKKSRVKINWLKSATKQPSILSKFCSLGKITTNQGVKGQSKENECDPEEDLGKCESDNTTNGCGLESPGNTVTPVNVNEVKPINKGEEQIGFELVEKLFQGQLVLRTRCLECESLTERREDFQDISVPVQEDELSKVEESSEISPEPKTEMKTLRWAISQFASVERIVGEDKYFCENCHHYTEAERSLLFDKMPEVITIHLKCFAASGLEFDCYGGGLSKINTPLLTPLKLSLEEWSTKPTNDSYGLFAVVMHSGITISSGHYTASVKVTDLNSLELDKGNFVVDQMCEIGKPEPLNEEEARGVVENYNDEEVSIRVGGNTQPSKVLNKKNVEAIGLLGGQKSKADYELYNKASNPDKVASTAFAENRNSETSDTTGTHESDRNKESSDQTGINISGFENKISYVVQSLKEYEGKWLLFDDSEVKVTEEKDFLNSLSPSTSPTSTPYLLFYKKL
Glucocorticoid receptor (Homo sapiens), sequence (P04150 whole entry, looked up, the tested form may be a part): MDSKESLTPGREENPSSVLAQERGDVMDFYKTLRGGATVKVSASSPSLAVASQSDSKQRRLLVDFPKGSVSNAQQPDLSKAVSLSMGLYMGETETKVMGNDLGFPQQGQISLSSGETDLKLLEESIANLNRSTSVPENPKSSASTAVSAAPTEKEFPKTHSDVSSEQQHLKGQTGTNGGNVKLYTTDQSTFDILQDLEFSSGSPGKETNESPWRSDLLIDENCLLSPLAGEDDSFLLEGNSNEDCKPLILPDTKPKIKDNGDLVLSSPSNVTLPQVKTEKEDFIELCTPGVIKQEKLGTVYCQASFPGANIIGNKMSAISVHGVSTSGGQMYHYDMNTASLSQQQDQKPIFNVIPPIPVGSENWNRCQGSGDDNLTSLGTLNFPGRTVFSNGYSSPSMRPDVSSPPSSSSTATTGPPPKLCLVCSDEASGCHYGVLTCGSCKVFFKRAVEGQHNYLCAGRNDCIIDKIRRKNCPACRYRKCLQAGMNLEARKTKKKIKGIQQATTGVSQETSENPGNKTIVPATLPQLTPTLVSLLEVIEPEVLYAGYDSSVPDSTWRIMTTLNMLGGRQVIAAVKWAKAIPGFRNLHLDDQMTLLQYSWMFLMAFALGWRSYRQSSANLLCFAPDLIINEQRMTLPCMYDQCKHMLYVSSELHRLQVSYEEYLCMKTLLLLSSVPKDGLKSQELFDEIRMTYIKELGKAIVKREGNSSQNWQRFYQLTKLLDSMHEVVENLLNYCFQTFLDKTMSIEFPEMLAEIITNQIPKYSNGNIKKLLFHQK
Cytochrome P450 2D6 (Homo sapiens), sequence (P10635 whole entry, looked up): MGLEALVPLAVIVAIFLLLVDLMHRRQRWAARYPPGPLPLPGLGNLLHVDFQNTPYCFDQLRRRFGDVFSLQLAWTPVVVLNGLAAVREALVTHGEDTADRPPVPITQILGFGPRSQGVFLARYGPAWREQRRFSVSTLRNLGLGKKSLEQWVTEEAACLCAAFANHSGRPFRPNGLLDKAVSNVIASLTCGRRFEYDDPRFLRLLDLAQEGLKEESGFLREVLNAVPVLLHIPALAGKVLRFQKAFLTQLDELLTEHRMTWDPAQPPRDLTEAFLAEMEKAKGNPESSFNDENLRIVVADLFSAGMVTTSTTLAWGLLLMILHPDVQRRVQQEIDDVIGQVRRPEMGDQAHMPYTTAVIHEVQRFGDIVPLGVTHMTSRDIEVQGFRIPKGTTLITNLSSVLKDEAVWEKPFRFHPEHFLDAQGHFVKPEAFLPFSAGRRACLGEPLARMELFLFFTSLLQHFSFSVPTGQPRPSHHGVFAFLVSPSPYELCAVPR
Lysosomal acid glucosylceramidase (Homo sapiens), sequence (P04062 whole entry, looked up): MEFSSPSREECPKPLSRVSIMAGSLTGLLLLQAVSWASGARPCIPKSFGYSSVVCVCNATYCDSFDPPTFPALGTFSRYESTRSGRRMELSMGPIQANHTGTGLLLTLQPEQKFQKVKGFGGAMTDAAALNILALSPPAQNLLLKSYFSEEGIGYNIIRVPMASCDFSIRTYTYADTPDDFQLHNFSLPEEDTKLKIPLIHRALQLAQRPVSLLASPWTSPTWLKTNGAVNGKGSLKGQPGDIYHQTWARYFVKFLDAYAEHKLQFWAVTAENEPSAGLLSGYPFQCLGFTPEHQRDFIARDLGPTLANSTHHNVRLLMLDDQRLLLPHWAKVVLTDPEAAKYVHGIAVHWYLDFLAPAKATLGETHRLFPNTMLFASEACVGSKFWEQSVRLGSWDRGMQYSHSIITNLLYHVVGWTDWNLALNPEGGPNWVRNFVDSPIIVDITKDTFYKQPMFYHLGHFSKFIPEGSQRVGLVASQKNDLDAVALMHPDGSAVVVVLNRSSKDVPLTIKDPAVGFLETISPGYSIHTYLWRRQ
Cytochrome P450 2C19 (Homo sapiens), sequence (P33261 whole entry, looked up): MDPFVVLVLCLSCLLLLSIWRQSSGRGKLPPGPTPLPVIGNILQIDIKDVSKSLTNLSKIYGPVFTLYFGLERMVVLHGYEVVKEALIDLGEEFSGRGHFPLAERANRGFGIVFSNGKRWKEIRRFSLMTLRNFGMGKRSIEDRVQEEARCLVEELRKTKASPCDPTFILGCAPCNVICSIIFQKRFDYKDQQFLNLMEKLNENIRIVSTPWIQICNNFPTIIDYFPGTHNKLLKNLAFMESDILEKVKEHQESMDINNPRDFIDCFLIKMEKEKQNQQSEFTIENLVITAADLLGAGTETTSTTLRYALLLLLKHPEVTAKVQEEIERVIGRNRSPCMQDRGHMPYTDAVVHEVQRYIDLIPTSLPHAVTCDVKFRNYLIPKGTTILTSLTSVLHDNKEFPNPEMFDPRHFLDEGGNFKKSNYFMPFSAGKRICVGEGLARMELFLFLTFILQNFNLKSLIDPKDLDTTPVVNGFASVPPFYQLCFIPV
Nuclear receptor subfamily 1 group I member 2 (Homo sapiens), sequence (O75469 whole entry, looked up): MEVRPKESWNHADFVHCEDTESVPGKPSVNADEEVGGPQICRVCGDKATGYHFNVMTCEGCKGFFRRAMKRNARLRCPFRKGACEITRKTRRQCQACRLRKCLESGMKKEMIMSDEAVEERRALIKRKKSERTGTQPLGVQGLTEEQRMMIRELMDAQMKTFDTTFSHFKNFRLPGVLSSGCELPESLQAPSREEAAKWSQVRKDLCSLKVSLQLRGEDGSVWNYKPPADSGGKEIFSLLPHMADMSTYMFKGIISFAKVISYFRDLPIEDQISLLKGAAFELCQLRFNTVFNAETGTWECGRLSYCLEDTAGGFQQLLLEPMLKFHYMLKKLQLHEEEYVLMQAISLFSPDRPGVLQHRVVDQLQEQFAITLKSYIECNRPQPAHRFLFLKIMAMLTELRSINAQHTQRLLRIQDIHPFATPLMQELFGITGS
Cytochrome P450 1A2 (Homo sapiens), sequence (P05177 whole entry, looked up): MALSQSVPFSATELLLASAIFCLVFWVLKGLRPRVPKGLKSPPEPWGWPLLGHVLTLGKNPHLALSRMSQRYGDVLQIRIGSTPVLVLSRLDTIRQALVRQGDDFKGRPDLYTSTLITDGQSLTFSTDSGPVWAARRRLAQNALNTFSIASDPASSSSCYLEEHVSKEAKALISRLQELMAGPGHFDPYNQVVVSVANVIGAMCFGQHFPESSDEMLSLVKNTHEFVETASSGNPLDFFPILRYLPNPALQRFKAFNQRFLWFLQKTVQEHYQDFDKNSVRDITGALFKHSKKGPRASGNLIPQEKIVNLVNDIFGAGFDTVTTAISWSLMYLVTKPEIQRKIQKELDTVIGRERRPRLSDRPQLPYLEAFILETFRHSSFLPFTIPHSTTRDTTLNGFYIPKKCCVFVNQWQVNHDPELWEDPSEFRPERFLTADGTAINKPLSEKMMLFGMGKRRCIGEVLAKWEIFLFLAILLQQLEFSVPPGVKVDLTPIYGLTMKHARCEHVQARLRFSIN

For CC1=CCC(O)(C(C)C)CC1 (centres undefined), the outcome [1] was “inactive”, the Potency [2] was “inactive” and the outcome [3] was “inactive”. For the same compound, the outcome [4] was “inactive”, the Potency [5] was “inactive” and the Potency [6] was “inactive”. The Potency [7] was “inactive”, the outcome [8] was “inactive” and the Potency [9] was “inactive”. The max response [10] was 1.58%, the outcome [11] was “inactive” and the outcome [12] was “inactive”.
In the case of CN1CCN(c2ncnc3ccc(-c4cccc(C#N)c4)cc23)CC1, the Potency [13] is reported as greater than 11.4 µM, the activity change, negative = inhibition [14] is reported as -0.311% and the activity change, negative = inhibition [15] is reported as -4.66%. The Potency [16] was “inactive”.
Work on COc1ccc2[nH]cc(CCNc3ncncc3-c3ccccc3C)c2c1 yielded a Potency [13] greater than 11.4 µM, an activity change, negative = inhibition [15] of 7.13% and a Potency [17] greater than 46 µM. For the same compound, the Potency [18] was “inactive” and the Potency [16] was “inactive”.
Work on COc1ccc2[nH]cc(CCNc3cc(-c4ccccc4OC)ncn3)c2c1 yielded a Potency [13] greater than 11.4 µM, an activity change, negative = inhibition [15] of -7.55% and a Potency [19] greater than 46 µM. The Potency [17] was greater than 46 µM and the Potency [16] was “inactive”.
For CC(C)=CCC[C@](C)(O[C@@H]1O[C@H](CO)[C@@H](O)[C@H](O)[C@H]1O)[C@H]1CC[C@]2(C)[C@@H]1[C@H](O)C[C@@H]1[C@@]3(C)CC[C@H](O)C(C)(C)[C@@H]3[C@@H](O[C@@H]3O[C@H](CO)[C@@H](O)[C@H](O)[C@H]3O[C@@H]3O[C@@H](C)[C@H](O)[C@@H](O)[C@H]3O)C[C@]12C, the outcome [1] was “inactive”, the Potency [2] was “inactive” and the outcome [3] was “inactive”. The outcome [4] was “inactive”, the Potency [5] was “inactive” and the Potency [6] was “inactive”. For the same compound, the Potency [7] was “inactive”, the outcome [8] was “inactive” and the Potency [9] was “inactive”. The max response [10] was 0.587%, the outcome [11] was “inactive” and the outcome [12] was “inactive”. The outcome [20] was “inactive”.
For CC1=CC[C@H](C(C)C)C=C1, the outcome [1] was “inactive”, the Potency [2] was “inactive” and the outcome [3] was “inactive”. For the same compound, the outcome [4] was “inactive”, the Potency [5] was 35.5 µM (active) and the Potency [6] was “inactive”. The Potency [7] was 39.8 µM (active), the outcome [8] was “inactive” and the Potency [9] was “inactive”. The max response [10] was 0.517%, the outcome [11] was “inactive” and the outcome [12] was “inactive”.
With C=C1C[C@@]23CC[C@H]4[C@@](C)(CCC[C@@]4(C)C(=O)O[C@@H]4O[C@H](CO)[C@@H](O)[C@H](O)[C@H]4O[C@@H]4O[C@H](CO)[C@@H](O)[C@H](O)[C@H]4O)[C@@H]2CC[C@]1(O[C@@H]1O[C@H](CO)[C@@H](O)[C@H](O)[C@H]1O[C@@H]1O[C@H](CO)[C@@H](O)[C@H](O)[C@H]1O)C3 the outcome [1] was “inactive”, the Potency [2] was “inactive” and the outcome [3] was “inactive”. The Potency [5] was “inactive”, the Potency [6] was “inactive” and the Potency [7] was “inactive”. The outcome [8] was “inactive”, the Potency [9] was “inactive” and the max response [10] was 4.27%. The outcome [11] was “inactive” and the outcome [12] was “inactive”.
In the case of O=c1c(-c2ccccc2)nc2cncnc2n1Cc1ccccc1, the Potency [13] is reported as greater than 11.4 µM, the activity change, negative = inhibition [14] is reported as -16.6% and the activity change, negative = inhibition [15] is reported as -1.09%. The Potency [19] was greater than 9.22 µM, the Potency [17] was greater than 46 µM and the Potency [18] was “inactive”. The Potency [16] was “inactive”.

— PubChem BioAssay (NCATS)
